Measured values as given in PubChem BioAssay (NCI).
Where “and” joins values, the source holds several entries; their conditions need not be identical. Identical values can stand only once. The panel holds about 83,000 compounds, 20% with a hit somewhere; the sample as a whole holds those more often.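 Results are percent growth after 48 hours of single-concentration exposure. 100 means growth as in untreated cells, lower positive values show inhibition; negative values down to -100 show cell death.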 Calls of active or inactive are those of the source. How the source made its calls: active means growth percent below 10; inactive means the rest.

Columns and labels:
Test in all cases: NCI-60 one-dose screen, 48 h (100 = growth as untreated, 0 = no growth, -100 = all killed)
NCI-H460 lung = conditions: 10 µM unless noted
786-0 renal = conditions: 10 µM unless noted
DU-145 prostate = conditions: 10 µM unless noted
SF-268 CNS = conditions: 10 µM unless noted
SF-539 CNS = conditions: 10 µM unless noted
M14 melanoma = conditions: 10 µM unless noted
HCT-15 colon = conditions: 10 µM
SNB-75 CNS = conditions: 10 µM unless noted
PC-3 prostate = conditions: 10 µM unless noted
UACC-62 melanoma = conditions: 10 µM unless noted
TK-10 renal = conditions: 10 µM unless noted
ACHN renal = conditions: 10 µM unless noted
CAKI-1 renal = conditions: 10 µM unless noted
HL-60(TB) leukemia = conditions: 10 µM unless noted
MOLT-4 leukemia = conditions: 10 µM
OVCAR-3 ovarian = conditions: 10 µM unless noted
NCI/ADR-RES ovarian = conditions: 10 µM unless noted
SW-620 colon = conditions: 10 µM unless noted
MCF7 breast = conditions: 10 µM unless noted
KM12 colon = conditions: 10 µM unless noted

SMILES: CC(=O)OC1CCC2(C)C(=CCC3C4CC(CN5CC5)C(=O)C4(C)CCC32)C1 (configuration not stated)
- growth (NCI-H460 lung): 88.2% (inactive)
- growth (786-0 renal): 87.9% (inactive)
- growth (DU-145 prostate): 80.8% (inactive)
- growth (SF-268 CNS): 101% (inactive)
- growth (SF-539 CNS): 98.1% (inactive)
- growth (M14 melanoma): 93.4% (inactive)
- growth (HCT-15 colon): 89.7% (inactive)
- growth (SNB-75 CNS): 93.9% (inactive)
- growth (PC-3 prostate): 88.3% (inactive)
- growth (UACC-62 melanoma): 94.4% (inactive)
- growth (TK-10 renal): -12.1% (active)
- growth (ACHN renal): 76.4% (inactive)
- growth (CAKI-1 renal): 88% (inactive)
- growth (HL-60(TB) leukemia): 64.2% (inactive)
- growth (MOLT-4 leukemia): 15.6% (inactive)
- growth (OVCAR-3 ovarian): 112% (inactive)
- growth (NCI/ADR-RES ovarian): 101% (inactive)
- growth (SW-620 colon): 65.3% (inactive)
- growth (MCF7 breast): 15.5% (inactive)
- growth (KM12 colon): -3.45% (active)

SMILES: Cc1cc[n+](CCCCCCCCCC[n+]2ccc(C)cc2)cc1
- growth (HL-60(TB) leukemia): 95.3% (inactive)

SMILES: CC12CC3OC(=O)C1COC14OC5(C2C1=O)C(O)(CCC1C4CC2OC24CC=CC(=O)C14C)C(=O)OC35C (configuration not stated)
- growth (UACC-62 melanoma): -79.6% [100 µM] (active) and -94.2% [100 µM] (active)
- growth (TK-10 renal): 4.16% [100 µM] (active) and -100% [100 µM] (active)
- growth (MCF7 breast): -49.7% [100 µM] (active) and -85% [100 µM] (active)

SMILES: CN1C(=O)C(CCC(=O)O)N=C(c2cccc(O)c2)c2ccccc21 (configuration not stated)
- growth (UACC-62 melanoma): 82% [30 µM] (inactive)
- growth (TK-10 renal): 113% [30 µM] (inactive)
- growth (MCF7 breast): 89% [30 µM] (inactive)

SMILES: C/C=C1\CN2CCC34c5ccccc5N(C)C35OCC4(C(=O)OC)C1CC25 (configuration not stated)
- growth (UACC-62 melanoma): 82.9% [100 µM] (inactive) and -86% [100 µM] (active)
- growth (TK-10 renal): 80.6% [100 µM] (inactive) and 13.9% [100 µM] (inactive)
- growth (MCF7 breast): 77% [100 µM] (inactive) and -100% [100 µM] (active)

SMILES: CCOC(=O)C1(c2ccccc2)CCN(CC(=O)c2ccc(NC(C)=O)cc2)CC1
- growth (NCI-H460 lung): 112% (inactive)
- growth (786-0 renal): 110% (inactive)
- growth (DU-145 prostate): 123% (inactive)
- growth (SF-268 CNS): 116% (inactive)
- growth (SF-539 CNS): 113% (inactive)
- growth (M14 melanoma): 93.6% (inactive)
- growth (HCT-15 colon): 108% (inactive)
- growth (SNB-75 CNS): 114% (inactive)
- growth (PC-3 prostate): 86.8% (inactive)
- growth (UACC-62 melanoma): 94% (inactive)
- growth (TK-10 renal): 96.4% (inactive)
- growth (ACHN renal): 96% (inactive)
- growth (CAKI-1 renal): 95.4% (inactive)
- growth (HL-60(TB) leukemia): 111% (inactive)
- growth (MOLT-4 leukemia): 102% (inactive)
- growth (OVCAR-3 ovarian): 128% (inactive)
- growth (NCI/ADR-RES ovarian): 107% (inactive)
- growth (SW-620 colon): 104% (inactive)
- growth (MCF7 breast): 107% (inactive)
- growth (KM12 colon): 112% (inactive)

SMILES: O=C1C(Cc2ccccc2)N=C(c2cccc(O)c2)c2ccc(Cl)cc2N1CC1CC1 (configuration not stated)
- growth (UACC-62 melanoma): 94.1% [30 µM] (inactive)
- growth (TK-10 renal): 105% [30 µM] (inactive)
- growth (MCF7 breast): 76.3% [30 µM] (inactive)

SMILES: COc1ccc(-c2nnc(SCC(=O)c3ccccc3)o2)cc1
- growth (HL-60(TB) leukemia): 80.5% (inactive)

SMILES: OC(c1cccc(-n2ccc(C(F)(F)F)n2)c1)c1cnccc1NC1CCCCCC1 (configuration not stated)
- growth (HL-60(TB) leukemia): -35.7% (active)

SMILES: O=C(/C=C/c1cc(-c2ccc3c(c2)OCO3)n[nH]1)c1ccc2c(c1)OCO2
- growth (HL-60(TB) leukemia): 79.7% (inactive)

SMILES: N#CCN1C(=O)C(CCC(N)=O)N=C(c2ccc(O)cc2)c2cc(Cl)ccc21 (configuration not stated)
- growth (UACC-62 melanoma): 91.5% [30 µM] (inactive)
- growth (TK-10 renal): 98.2% [30 µM] (inactive)
- growth (MCF7 breast): 93.4% [30 µM] (inactive)

SMILES: Oc1ccccc1OB(Oc1ccccc1O)N(CCCl)CCCl
- growth (NCI-H460 lung): 68.3% (inactive)
- growth (786-0 renal): 92.3% (inactive)
- growth (DU-145 prostate): 86.9% (inactive)
- growth (SF-268 CNS): 63.5% (inactive)
- growth (SF-539 CNS): 63.2% (inactive)
- growth (M14 melanoma): 85.2% (inactive)
- growth (HCT-15 colon): 75.7% (inactive)
- growth (SNB-75 CNS): 92.8% (inactive)
- growth (PC-3 prostate): 82.8% (inactive)
- growth (UACC-62 melanoma): 94.7% (inactive)
- growth (TK-10 renal): 98.9% (inactive)
- growth (ACHN renal): 86.1% (inactive)
- growth (CAKI-1 renal): 80.4% (inactive)
- growth (HL-60(TB) leukemia): 0.713% (active)
- growth (MOLT-4 leukemia): 57.6% (inactive)
- growth (OVCAR-3 ovarian): 73.8% (inactive)
- growth (NCI/ADR-RES ovarian): 85% (inactive)
- growth (SW-620 colon): 82.9% (inactive)
- growth (MCF7 breast): 88.2% (inactive)
- growth (KM12 colon): 69.4% (inactive)

SMILES: C=CCn1c2ccccc2c2c3c(c4c5ccccc5n(CC=C)c4c21)C(=O)N(O)C3=O
- growth (HL-60(TB) leukemia): -39.5% (active)

SMILES: CC(=O)OC/C(C)=C\CC(C)COC(C)=O (configuration not stated)
- growth (HL-60(TB) leukemia): 101% (inactive)

SMILES: CNC(=O)O/N=C(/C)c1ccc(Cl)cc1
- growth (NCI-H460 lung): 113% (inactive)
- growth (786-0 renal): 90.7% (inactive)
- growth (DU-145 prostate): 114% (inactive)
- growth (SF-268 CNS): 110% (inactive)
- growth (SF-539 CNS): 125% (inactive)
- growth (M14 melanoma): 98.7% (inactive)
- growth (SNB-75 CNS): 87.4% (inactive)
- growth (PC-3 prostate): 91.8% (inactive)
- growth (UACC-62 melanoma): 114% (inactive)
- growth (TK-10 renal): 91.6% (inactive)
- growth (ACHN renal): 129% (inactive)
- growth (CAKI-1 renal): 98.2% (inactive)
- growth (HL-60(TB) leukemia): 92.1% (inactive)
- growth (MOLT-4 leukemia): 93.9% (inactive)
- growth (OVCAR-3 ovarian): 114% (inactive)
- growth (NCI/ADR-RES ovarian): 109% (inactive)
- growth (SW-620 colon): 117% (inactive)
- growth (MCF7 breast): 96.6% (inactive)
- growth (KM12 colon): 114% (inactive)

SMILES: Nc1ncnc(Nc2ccccc2)n1
- growth (HL-60(TB) leukemia): 107% (inactive)

SMILES: Cc1ccc(NC(=O)c2ccc(CN3CCN(C)CC3)cc2)cc1Nc1nc(-c2cccnc2)cs1
- growth (HL-60(TB) leukemia): 57.9% (inactive)
